Among the data in the supplement of paper PMC6555819 are PBM binding z-score values, retold here.

The assay deals with PPARg:RXRa 30nM:10nM, anti-RXR (NR concentration 30 nM, RXRa partner concentration 10 nM). The experiment in a line: PBM binding z-score (relative to random genomic background probes); higher = stronger binding; sequences stand for … in GC…GCGATTGACAGCGTAGAATGAAGG
The essentials: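 Custom Agilent 4×180K protein-binding microarrays carried double-stranded probes. Their 34-nt variable regions held direct-repeat seeds, single-nucleotide variants, half-site ablations and random human genomic background sequences. Arrays were incubated 1 h with ligand-free nuclear receptor dimers in PBS pH 7.4, 2% milk, 0.02% Triton X-100, 1 mM DTT, 0.2 mg/mL BSA and 0.4 mg/ml salmon testes DNA. Antibodies against each partner (one per run) detected binding, and scanned fluorescence was regression-normalized. Binding z-scores use random background probes as reference.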
For ATCTCTAGGTAACAAGTTCAGTGAAAGAGAGGAC, the PBM binding z-score was found to be 0.986.

Consider ACTTACGGGTCATCGAGGTTATAGCACGCGTATA, for which the PBM binding z-score was found to be 2.13.

Regarding CCGACTGGGGCAGAAAGGCTACCATACCATCCGG, the PBM binding z-score is -0.705.

Turning to ACTTGCAGGCCAAGTTTGGGTCACTCAAACAAAG, the PBM binding z-score is -0.561.

Sequence AGAACGAGGGCAATGAGTTGTTAGCACGGGTGGC displayed a PBM binding z-score of 0.096.

Sequence CCTTACGGGTCAAGGTTATAGGACGGGTGGTACG yielded a PBM binding z-score of 2.05.

CCTTACAGGTCACTCCAGGTTATAGCATCGGAGT gave a PBM binding z-score of 1.52.

Consider TCTACTAGGTCAGTTGGTCAGCTAACGAGCTGCC, for which the PBM binding z-score turned out to be 3.87.

For TAGCCTAGGTGAGATCGGGCCAGTATACGCTATA, the PBM binding z-score is -0.335.

As to TGTCAAAGTTCAAAGGTAACGGAAGTATCCACAC, the PBM binding z-score is 5.15.

TCATAAAGGTAAAGGTGAAAGTCGAACGATATGA returned a PBM binding z-score of 5.07.

In the case of ACCGAAAGGTCGAGGTGAGTATAGAGAAAGGGAA, the PBM binding z-score turned out to be 1.22.

As for GATACAGGCTCAAGGCCAGAGTACGCGTATTGAT, the PBM binding z-score is -0.217.

The sequence TCTTGTAGATCAAGCAGGTTAAGACAGCCTGAGT yielded a PBM binding z-score of 2.29.

In turn, TCGAGTAGGTTACCAATGGAGCATTCAGCTTTCT had a PBM binding z-score of 1.33.

The sequence TTACCAAGGTGCGCTGAGGTCGTTGATCCAACTC yielded a PBM binding z-score of -0.287.

Regarding TAGCCGAGGTCAGATCGGGCCAGTATACGCTATA, the PBM binding z-score was found to be 1.05.
